Compound activity (PubChem)
Hits are enriched below; roughly 8.9% of the tested compounds scored in any of these assays.
DRD3 antagonist: blocks the human D3 dopamine receptor; P35462; D3R cells, DiscoveRx beta-arrestin luminescence, antagonist mode; active compounds read low; max response, negative = inhibition, %; hit rate 2.5% among 360,000; AID 652054; in the data active = max response below about -50%; inconclusive = no clear call, values can overlap the other calls
Target sequence (P35462 whole entry, looked up): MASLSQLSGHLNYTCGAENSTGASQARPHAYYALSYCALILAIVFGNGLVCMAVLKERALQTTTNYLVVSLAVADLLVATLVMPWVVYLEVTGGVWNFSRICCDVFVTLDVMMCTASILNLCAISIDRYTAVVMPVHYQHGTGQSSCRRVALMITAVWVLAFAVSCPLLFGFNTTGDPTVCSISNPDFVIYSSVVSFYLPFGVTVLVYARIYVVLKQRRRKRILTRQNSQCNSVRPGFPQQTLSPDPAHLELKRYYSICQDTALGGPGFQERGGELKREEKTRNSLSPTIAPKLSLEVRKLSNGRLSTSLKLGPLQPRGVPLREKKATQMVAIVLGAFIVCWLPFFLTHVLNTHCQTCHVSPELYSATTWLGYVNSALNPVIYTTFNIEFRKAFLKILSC
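Cells expressing the human receptor were seeded at 1500 cells/well, incubated overnight at 37 degrees C in 5% CO2, then exposed to library compounds with dopamine controls for 90 minutes at 37 degrees C before luminescent detection.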
SW480 rereplic: induces DNA re-replication in SW480 colon adenocarcinoma cells | Potency, µM (top dose mostly 46.1 µM), most hits filed as activators | AID 624297 | SW480 DNA re-replication, Hoechst DNA content imaging, 48 h | hit rate 1.8% among 340,000; also: nearly all actives have a fitted effect of over 55% in size
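DNA re-replication was detected as more nuclei of elevated Hoechst intensity after 48 hr exposure to compound (23 nL pinned per well of 250 cells).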
MCF10A rerep: inducers of DNA re-replication in MCF 10A breast cells; MCF 10A DNA re-replication, Hoechst nuclear intensity, 48 h; Potency, µM (titrated, usually from 46.1 µM), actives largely listed as activators; hit rate 2.9% among 350,000; AID 624296; also: nearly all actives have a fitted effect of over 50% in size
D3 ag: activates the human D3 dopamine receptor; P35462; D3R DiscoveRx beta-arrestin cells, luminescence, 90 min; max activation, %; hit rate 0.58% among 410,000; AID 652048; in the data active = max activation above about 30%
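Agonist mode: compounds and dopamine controls were applied to plated cells for 90 min at 37 degrees C after an overnight attachment at 1500 cells/well. Luminescent read-out followed 30 - 60 minutes at room temperature with DiscoveRx detection reagent.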
KB-V1 cytotox: kills drug-selected multidrug resistant KB-V1 cells; KB-V1 MDR cells viability, CellTiter-Glo, 72 h; Potency, µM (titrated, usually from 46.1 µM), most hits filed as cytotoxic; hit rate 3.4% among 400,000; also: nearly all actives have a fitted effect of over 60% in size
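Cytotoxicity via CellTiter-Glo luminescence after 72 h compound exposure at 37 degrees C. Cells: drug-selected KB-V1 line, DMEM phenol-red free plus 10% FBS. Compounds tested at multiple concentrations; normalized data fitted to concentration-effect curves.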
KB-3-1 tox: kills parental KB-3-1 adenocarcinoma cells; KB-3-1 viability, CellTiter-Glo ATP luminescence, 72 h; Potency, µM (top dose mostly 46.1 µM), actives largely listed as cytotoxic; hit rate 1.4% among 400,000; also: nearly all actives have a fitted effect of over 60% in size
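Here the drug-naive KB-3-1 line serves as comparator for MDR sub-line selectivity; cells received compound titrations, 72 h at 37 °C, then CellTiter-Glo readout.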
A number is an active result; – = inactive; ? = inconclusive; · = no result shown; ! = not active in a repeat; [ ] = remark or other dose. Unless noted, calls follow the shape of the dose curve; as a rule, active = well fitted curve in the direction sought with a large enough effect; inconclusive = small, poorly fitted or top-dose-only effect, or another doubt; inactive = no such curve, though single readings can be large; an effect the other way counts as inactive or inconclusive.

SMILES	DRD3 antagonist	SW480 rereplic	MCF10A rerep	D3 ag	KB-V1 cytotox	KB-3-1 tox
CCOP(=O)(c1ccc(N(C)C)cc1)C(O)c1cccnc1 (stereo unspecified)	–	–	–	–	–	–
COc1cccc(C(c2c(NC(=O)c3ccco3)sc(C)c2C)N2CCOCC2)c1 (stereo unspecified)	–	–	20.6µM	–	?	23.1µM
O=C(N/N=C/c1ccccc1)C(=O)N/N=C/c1ccccc1	–	–	–	–	–	–
COc1cc(OC)cc(-c2nc3nc(C)c(CCC(=O)Nc4ccc(C)c(C)c4)c(C)n3n2)c1	·	·	·	–	–	–
Nc1nc(Nc2ccccc2)nc(NCc2ccccc2)c1[N+](=O)[O-]	–	–	–	–	?	?
Cc1ccc(NC(=O)C2CCC(CNS(=O)(=O)c3ccc4c(c3)CCCC(=O)N4)CC2)cc1F (stereo unspecified)	·	·	·	–	–	?
CCSc1nc(-c2ccc(Cl)cc2)nc2c1Cc1c(CO)cnc(C)c1O2	·	·	·	–	?	–
O=C(CCCn1c2ccccc2c(=O)c2ccccc21)Nc1ccc(F)cc1Cl	·	·	·	–	–	–
CCOC(=O)c1c(NC(=O)CSc2nnc(N)s2)sc(C)c1-c1ccc(C)cc1	–	–	?	43	–	–
CC1CCCCN1CC(O)COCCC12CC3CC(CC(C3)C1)C2 (stereo unspecified)	–	?	–	–	?	16µM
O=C(NN1C(=O)c2ccccc2NC1c1ccc([N+](=O)[O-])o1)c1ccccc1 (stereo unspecified)	–	?	?	–	–	–
O=C(COc1ccc([N+](=O)[O-])cc1)N/N=C/c1cc([N+](=O)[O-])ccc1N1CCOCC1	–	–	–	–	16µM	–
Cc1oc(-c2ccc(C(=O)NCc3ccc(F)cc3)cc2)nc1CS(=O)c1ccccc1 (stereo unspecified)	·	·	·	–	–	–
CCOc1ccc(NS(=O)(=O)c2ccc(C(=O)N(C)C)s2)cc1	·	·	·	–	–	–
CN1CCN(S(=O)(=O)c2cccc(C(=O)N(Cc3nnc(-c4ccc(Cl)cc4)o3)C3CC3)c2)CC1	–	6.51µM	–	–	–	–
Cc1ccnc(NC(=S)N2CCN(C)CC2)c1	·	·	·	·	–	–
Cn1c(=O)cc(OCC(=O)N2CCCc3ccccc32)c2ccccc21	–	–	–	–	15µM	–
CC(C)C[C@H]1CNC(=S)N1C[C@H]1CCCN1C[C@H](Cc1ccccc1)N1C[C@H](Cc2ccc(O)cc2)N(CC2CCCCC2)C1=S	–	·	·	–	?	?
COc1ccc(NC(=S)Nc2cccc3ccccc23)cc1OC	–	–	–	–	–	–
O=C(Nc1cc(C(F)(F)F)ccc1Cl)C(NCc1ccccc1)c1ccccc1 (stereo unspecified)	–	?	?	–	21µM	–
CC1CN(c2nc3c(c(=O)[nH]c(=O)n3C)n2Cc2ccccc2F)CC(C)O1 (stereo unspecified)	–	–	–	–	18.4µM	–
Cc1cccn2c(=O)c3cc(C(=O)NC4CCS(=O)(=O)C4)n(Cc4ccccc4)c3nc12 (stereo unspecified)	–	2.59µM	13µM	–	–	–
COc1ccccc1OC(C)C(=O)Nc1nc(-c2ccc(S(=O)(=O)N3CCOCC3)cc2)cs1 (stereo unspecified)	–	–	?	–	4.61µM	–
O=C(NCc1ccc2c(c1)CCN2C(=O)c1ccccc1)c1ccc(Br)o1	·	·	·	–	–	–
c1cc2c(cc1C1CCCCC1)c1c3n2CCN=C3CCC1	–	20.6µM	16.4µM	–	?	?
SMILES	DRD3 antagonist	SW480 rereplic	MCF10A rerep	D3 ag	KB-V1 cytotox	KB-3-1 tox
Cc1ccc2c(c1)c1c3n2CCCNC3CCC1 (stereo unspecified)	–	–	–	–	–	–
CCN1CCN(c2nc(Nc3ccccc3F)nc(N)c2[N+](=O)[O-])CC1	-63	–	–	–	–	–
NC(=O)c1ccc(SCC(=O)NC2CCCCC2)c([N+](=O)[O-])c1	-52	–[1.84 µM]	–	–	?	–
CC(Oc1ccccc1)C(=O)NC1CCCCCCC1 (stereo unspecified)	–	–	–	–	–	–
COC(=O)c1cc2c([nH]c1=O)CC(c1ccccc1)CC2=O (stereo unspecified)	·	·	·	·	?	–
CCOC(=O)C1CCC(CN(Cc2ccc(OC)cc2)S(=O)(=O)c2ccc(F)c(C(=O)Nc3c(C)cccc3C)c2)CC1 (stereo unspecified)	·	·	·	–	–	–
CC1CCN(CCCNC(=O)c2coc3nc4ccccc4nc23)CC1	-78	–	15µM	–	–	–
CCOc1ccc(CCNC(=O)c2sc3ncccc3c2-n2c(C)ccc2C)cc1	·	·	·	–	–	–
Cc1nc(CC(=O)Nc2ccc(N(C)C)cc2)cs1	·	·	·	–	·	·
O=[N+]([O-])c1ccc(C(O)CN2CCOCC2)cc1 (stereo unspecified)	–	–	–	–	–	–
c1ccc(CCNc2nc(-c3ccccn3)nc3ccccc23)cc1	-70	?	–	–	–	12µM
COc1cc(OC)c(OC)cc1/C=C/c1ccc2ccccc2[n+]1C	·	·	·	·	–	13µM
Cn1c(=O)n(C)c2cc([N+](=O)[O-])c(N3CCN(C(=O)c4ccccc4Br)CC3)cc21	–	–	–	–	–	–
Cc1cc(C(=O)NNc2c(Cl)cccc2Cl)no1	–	–	–	–	–	–
CCOC(=O)c1[nH]c(C=O)c(C(=O)OCC)c1C	–	5.8µM	12µM	–	?	–
CC(=O)Nc1ccc(-c2ccnc3c2CC(C(=O)NCC2CC2)O3)cc1 (stereo unspecified)	–	·	·	–	–	?
C=CCOc1ccc(CN(C)c2ccc(S(=O)(=O)N3CCN(C)CC3)cc2[N+](=O)[O-])cc1	?	–	?	–	8.2µM	?
N#Cc1nc(-c2ccc(OCc3ccccc3)cc2)oc1NCCCn1ccnc1	–	–	–	–	23µM	?
CC(=O)c1c(C)[nH]c(C(=O)OCC(=O)Nc2ccccc2Cl)c1C	–	–	–	–	4.6µM	21µM
COCCn1c(=N)c(S(=O)(=O)c2ccc(F)cc2)cc2c(=O)n3ccccc3nc21	–	20.6µM	18.4µM	–	–	?
COc1cc(CNCCc2c[nH]c3ccccc23)ccc1OCc1ccc(F)cc1	?	?	?	–	5.2µM	–
O=C(NC1CCCC1)C(c1ccncc1)N(C(=O)Cc1cccs1)c1ccc(F)cc1 (stereo unspecified)	–	–	–	38	?	–
COc1cccc(CNC(=O)Cn2c(C)c3cnn(-c4ccccc4)c(=O)c3c2C)c1	·	·	·	–	–	–
Cc1ccc(C)c(OCCC(=O)Nc2cccc(S(=O)(=O)N3CCCCC3)c2)c1	–	–	–	–	14.6µM	–
COc1ccccc1C(=O)Nc1nc(-c2ccc(S(=O)(=O)N3CCOCC3)cc2)cs1	–	–	?	–	4.61µM	14.6µM
